ROS inducer = inducers of reactive oxygen species in cancer cells; ROS induction (% of piperlongumine), % at 10 µM; U2OS ROS induction, H2DCF-DA fluorescence; 2% of 46,000 active; AID 624156; in the data active = ROS induction above about 79%, passing the limit was not always enough; inconclusive = no clear call, values can overlap the other calls
MITF inhib = MITF inhibition. TRPM1 promoter luciferase, luminescence, 24 h. inhibition, % (test concentration not listed). 0.28% of 37,000 active. AID 2240; in the data active = inhibition above about 85%; inconclusive = no clear call, values can overlap the other calls; inactive = below about 68%;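 note: human melanocyte line stably carrying TRPM1 promoter luciferase reporter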
YB-1 expr inh = YB-1 expression inhibition; 0.37% of 30,000 active; delta delta Cp (YB-1 minus CDIP) (test concentration not listed); U2OS, qRT-PCR YB-1 vs CDIP delta delta Cp, 16 h; hits give high values; zero = DMSO, each unit about twofold;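 active = delta delta Cp rounded down to an integer at or above 3, about 3 SD of DMSO wells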;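 note: higher means less YB-1 transcript or more CDIP transcript relative to DMSO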
BJeLR viability = lowers viability of BJeLR cells; 0.64% of 30,000 active; BJeLR fibroblasts viability, CellTiterGlo ATP luminescence, 48 h; HRASV12, hTERT and SV40 LT/ST transformed; viability loss activity score, % (test concentration not listed); AID 2275; in the data active = viability loss activity score above about 50%; inconclusive = no clear call, values can overlap the other calls; inactive = below about 35%;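 note: higher score means fewer live cells and less ATP luminescence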
Large screens that a line does not name were inactive. A selection: hits, their analogues and other compounds. The true share with any hit is near 2.5%.

CCc1nc(-c2ccc(OC)cc2)cc2cc(OC)c(OC)cc12	ROS inducer 109
C[C@@H]1CN([C@@H](C)CO)C(=O)Cc2cc(NC(=O)CCC(F)(F)F)ccc2O[C@@H]1CN(C)CC1CCCCC1	none (no result: BJeLR viability)
Cc1cc(C(=O)Nc2cccc3c2O[C@H](CN(C)S(=O)(=O)c2cccs2)[C@H](C)CN([C@@H](C)CO)C3=O)n(C)n1	YB-1 expr inh 20
O=C(NCCN1CCOCC1)c1cnn2c(C(F)F)cc(-c3ccccc3)nc12	none (no result: YB-1 expr inh, BJeLR viability)
COc1ccccc1-c1nnc(-c2cccs2)o1	none (no result: MITF inhib, YB-1 expr inh)
COc1cc2c(cc1OC)N1C(=O)C[C@]34C=CCN5CC[C@@H]2[C@@H](CC3)[C@]514	ROS inducer 86 (no result: MITF inhib, BJeLR viability)
C[C@H](CO)N1C[C@H](C)[C@H](CN(C)Cc2ccc(Cl)c(Cl)c2)Oc2c(NC(=O)CCCCCC(=O)Nc3ccccc3N)cccc2C1=O	ROS inducer 121 (no result: BJeLR viability)
CC(C)(C)c1cc(C(=O)CCN2CCCCC2)cc(C(C)(C)C)c1O	none (no result: ROS inducer, MITF inhib, YB-1 expr inh)
COc1c(C)c(O)c(C)c(O)c1C(=O)CCc1ccccc1	none
C=CCSc1nnc2c(n1)OC(c1ccc(-c3ccc(F)cc3)o1)N(C(C)=O)c1ccccc1-2 (stereo not given)	ROS inducer 118.1
Nc1nc(SCc2nc(-c3ccccc3)no2)[nH]c(=O)c1-c1ccccc1	ROS inducer 106 (no result: YB-1 expr inh, BJeLR viability)
CCOc1ccc2nc(N3CCCCC3)sc2c1	none (no result: ROS inducer, MITF inhib, YB-1 expr inh)
C=C(CO)C(=O)O[C@H]1CC(=C)[C@@H]2CC(=O)[C@H](C)[C@@H]2[C@H]2OC(=O)C(=C)[C@@H]21	ROS inducer 122, BJeLR viability 69
CN(C(=O)CSc1c2c(nc3ccccc13)CCCC2)C1CCCCC1	none (no result: ROS inducer, MITF inhib, YB-1 expr inh)
C[C@H]1CN([C@@H](C)CO)C(=O)Cc2cc(NC(=O)CCCN(C)C)ccc2O[C@@H]1CN(C)CC1CCCCC1	none (no result: BJeLR viability)
C[C@@H]1CN([C@@H](C)CO)C(=O)c2cccc(NS(=O)(=O)c3ccc(F)cc3)c2O[C@@H]1CN(C)Cc1ccc(-c2ccccc2)cc1	none
CCN(CC)C(=O)c1ccc(CS(=O)(=O)c2ccccc2C)o1	none (no result: ROS inducer, MITF inhib, YB-1 expr inh)
Cc1cc(C(=O)Nc2cccc3c2O[C@@H](CN(C)S(=O)(=O)c2cccs2)[C@@H](C)CN([C@@H](C)CO)C3=O)n(C)n1	none
COc1ccc(-c2noc(CSc3nnc(-c4ccccc4)n3C)n2)cc1	ROS inducer 125 (no result: YB-1 expr inh, BJeLR viability)
CC(C)C[C@H]1C(=O)N2CCC[C@H]2[C@]2(O)O[C@](NC(=O)[C@@H]3C=C4c5cccc6[nH]c(Br)c(c56)C[C@H]4N(C)C3)(C(C)C)C(=O)N12	ROS inducer 106.9
C[C@H]1CN([C@@H](C)CO)C(=O)c2cccc(NS(C)(=O)=O)c2O[C@@H]1CN(C)Cc1ccc(-c2ccccc2)cc1	ROS inducer 97.7
COc1ccc(Cl)cc1NC=C1C(=O)OC2(CCCCC2)OC1=O	none (no result: MITF inhib, YB-1 expr inh)
FC(F)(F)c1cc(N2CCC(n3cccc3)CC2)c2ccccc2n1	none (no result: MITF inhib, YB-1 expr inh)
Nc1nc(SCC(=O)NCC2CCCO2)[nH]c(=O)c1-c1ccccc1 (stereo not given)	none (no result: YB-1 expr inh, BJeLR viability)
Cc1cc(C(=O)Nc2cccc3c2O[C@H](CN(C)Cc2ccc(Oc4ccccc4)cc2)[C@@H](C)CN([C@H](C)CO)C3=O)n(C)n1	ROS inducer 172
O=C(C(Cc1ccccc1Cl)C(=O)N1CCc2ccccc21)N1CCc2ccccc21	ROS inducer 140.6
CCOC(CCn1c(SCc2cc(=O)n3ccccc3n2)nc2ccccc2c1=O)OCC	none (no result: MITF inhib, YB-1 expr inh)
CC(=O)O[C@@H]1[C@@H](O)[C@H](C)O[C@@H](O[C@H]2[C@@H]3C=CO[C@@H](O[C@@H]4O[C@H](CO)[C@@H](O)[C@H](O)[C@H]4O)[C@@H]3[C@@]3(CO)O[C@@H]23)[C@@H]1OC(=O)/C=C/c1ccc(O)cc1	none
COCCOC(=O)N1C(=O)[C@@]2(c3cc(C#CCCO)ccc31)[C@H](c1ccccc1OCCO)N1[C@H](c3ccccc3)[C@H](c3ccccc3)OC(=O)[C@H]1[C@@H]2C(=O)N1CCc2cc(OC)c(OC)cc2C1	ROS inducer 95 (no result: MITF inhib, BJeLR viability)
COc1cccc2sc(=NC(=O)c3ccccc3)n(C)c12	none (no result: ROS inducer, MITF inhib, YB-1 expr inh)
Cc1ccc2nc(-c3ccncc3)cc(-c3ccccc3)c2c1	ROS inducer 88.5 (no result: MITF inhib, YB-1 expr inh)
COC(=O)C(CC#Cc1ccc2c(c1)[C@]1(C(=O)N2)[C@H](c2ccccc2OCCO)N2[C@H](c3ccccc3)[C@H](c3ccccc3)OC(=O)[C@H]2[C@@H]1C(=O)N1CCc2cc(OC)c(OC)cc2C1)C(=O)OC	ROS inducer 175 (no result: MITF inhib, BJeLR viability)
COc1c(Cc2ccccc2O)c(O)c(Cc2ccccc2O)c(O)c1C(=O)CCc1ccccc1	MITF inhib 91
C[C@H](CO)N1C[C@H](C)[C@@H](CN(C)S(=O)(=O)c2ccccc2)Oc2c(NC(=O)c3nc4ccccc4s3)cccc2C1=O	none
O=C(CCCn1sc2ccccc2c1=O)NCCc1ccccc1	none (no result: MITF inhib, YB-1 expr inh)
C[C@@H]1CN([C@H](C)CO)C(=O)c2cccc(NC(=O)CCCCCC(=O)Nc3ccccc3N)c2O[C@@H]1CN(C)Cc1ccc2c(c1)OCO2	none (no result: BJeLR viability)
N#Cc1cnc(SCc2cc(=O)n3ccccc3n2)nc1N	none (no result: MITF inhib, YB-1 expr inh)
Cc1cc(C(=O)Nc2cccc3c2O[C@H](CN(C)Cc2ccc(-c4ccccc4)cc2)[C@@H](C)CN([C@H](C)CO)C3=O)n(C)n1	ROS inducer 196
CO[C@@H]1CC(OC2CCC3(C)C(CCC45CCC(C6=CC(=O)OC6)C(C)(CCC43)C5=O)C2)O[C@H](C)[C@@H]1O[C@@H]1O[C@H](CO[C@@H]2O[C@H](CO)[C@@H](O)[C@H](O)[C@H]2O)[C@@H](O)[C@H](O)[C@H]1O (stereo not given in full)	BJeLR viability 91.7
Cn1c(SCc2nc(-c3ccc(Br)cc3)no2)nnc1-c1ccco1	none (no result: YB-1 expr inh, BJeLR viability)
C[C@H]1CN([C@@H](C)CO)C(=O)Cc2cc(NC(=O)CCC(F)(F)F)ccc2O[C@H]1CN(C)CC1CCCCC1	ROS inducer 98.8 (no result: BJeLR viability)
C[C@@H]1CN([C@H](C)CO)C(=O)Cc2cc(NC(=O)CCCN(C)C)ccc2O[C@@H]1CN(C)CC1CCCCC1	ROS inducer 93.3 (no result: BJeLR viability)
O=C1O[C@@H](c2ccccc2)[C@@H](c2ccccc2)N2[C@@H](c3ccc(OCCO)cc3)[C@]3(C(=O)Nc4ccc(C#CC5(O)CCCCCC5)cc43)[C@@H](C(=O)N3CCCCCCC3)[C@H]12	ROS inducer 135.2 (no result: MITF inhib, BJeLR viability)
COc1ccc(/C=C/C(=O)O[C@@H]2[C@@H](O)[C@H](C)O[C@@H](O[C@H]3[C@@H]4C=CO[C@@H](O[C@H]5O[C@@H](CO)[C@H](O)[C@@H](O)[C@@H]5O)[C@@H]4[C@@]4(CO)O[C@@H]34)[C@@H]2OC(C)=O)cc1	none
C[C@H]1CN([C@@H](C)CO)C(=O)c2cc(NC(=O)CCCN(C)C)ccc2O[C@@H]1CN(C)CC1CCCCC1	none
Cc1ccc(-c2cc(C(F)(F)F)n3ncc(C(=O)NCc4ccco4)c3n2)cc1	ROS inducer 95.5 (no result: YB-1 expr inh, BJeLR viability)
CC1CCN(C(=O)Cn2cc(SCC(=O)N3CCc4ccccc43)c3ccccc32)CC1	none (no result: MITF inhib, YB-1 expr inh)
CCN(CC)c1ncc2c(NCc3ccccc3)nc(SCc3ccccc3)nc2n1	ROS inducer 129
C[C@@H]1CN([C@H](C)CO)C(=O)c2cccc(NC(=O)CCCCCC(=O)Nc3ccccc3N)c2O[C@H]1CN(C)Cc1ccc2c(c1)OCO2	ROS inducer 106 (no result: BJeLR viability)
CCOc1ccc(-c2nc3ccc(-c4nc5ccc(N6CCN(C)CC6)cc5[nH]4)cc3[nH]2)cc1	BJeLR viability 126.0
